Measurements reported in PubChem BioAssay (EPA / NIEHS).
“And” between values parts separate entries of the source, which are not always exact repeats. Equal values may be shown once. Some structures have more than one record in an assay (separate samples or runs), and their calls can disagree. The source made the active and inactive calls. How the source made its calls: active means hit-call score of the fitted dose curve at least 0.9, where 1 is the maximum; inactive means score below 0.9.

Key:
[1] = read-out: Cyclin D1 (CCND1), CCND1 (gene 595); assay: LTEA_HepaRG_CCND1: Life Technologies and Expression Analysis (LTEA) Assay for Cyclin D1 (CCND1) using HepaRG (AID 2283451); conditions: mRNA level, 48 h; actives raise or lower the signal;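 on AC50: differentiated human HepaRG liver cells in serum-free induction medium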
In short: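 Expression of CCND1 was quantified by qRT-PCR on Fluidigm arrays using ACTB, GAPDH and POLR2A as reference genes. HepaRG cultures, plated 48 h beforehand, were dosed for 48 h at up to 100 uM (half-log, 8 points) in 0.5% DMSO.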

[2] = read-out: catalase (CAT), CAT (gene 847); assay: LTEA_HepaRG_CAT: Life Technologies and Expression Analysis (LTEA) Assay for catalase (CAT) using HepaRG (AID 2283452); conditions: mRNA level, 48 h; actives raise or lower the signal
In short: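 HepaRG cells in serum-free induction medium, 0.5% DMSO vehicle, exposed 48 h in duplicate over 8 half-log concentrations from 100 uM. CAT mRNA measured by qRT-PCR, normalized to ACTB, GAPDH, POLR2A; bidirectional fit versus DMSO.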

[3] = read-out: flavin-containing dimethylaniline monooxygenases 3 (FMO3), FMO3 (gene 2328); assay: LTEA_HepaRG_FMO3: Life Technologies and Expression Analysis (LTEA) Assay for flavin-containing dimethylaniline monooxygenases 3 (FMO3) using HepaRG (AID 2283453); conditions: mRNA level, 48 h; actives raise or lower the signal;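 further: differentiated human HepaRG liver cells in serum-free induction medium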
In short: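 FMO3 transcript quantified by TaqMan qRT-PCR against three housekeeping genes after 48 h chemical exposure of HepaRG cells. Eight-point half-log series, top 100 uM, 0.5% DMSO vehicle; phenobarbital 1mM induction control; up- or down-regulation fitted.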

[4] = read-out: Cytochrome P450 (CYP1A1), CYP1A1 (gene 1543); assay: LTEA_HepaRG_CYP1A1: Life Technologies and Expression Analysis (LTEA) Assay for Cytochrome P450 (CYP1A1) using HepaRG (AID 2283454); conditions: mRNA level, 48 h; actives raise or lower the signal
In short: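 CYP1A1 transcript levels measured by Fluidigm qRT-PCR against three housekeeping genes, 48 h after chemical dosing of human HepaRG cells (highest concentration 100 uM, half-log steps, 0.5% DMSO vehicle). Gain or loss of signal fitted relative to DMSO.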

[5] = read-out: CFLAR gene, CFLAR (gene 8837); assay: LTEA_HepaRG_CFLAR: Life Technologies and Expression Analysis (LTEA) Assay for CFLAR gene using HepaRG (AID 2283455); conditions: mRNA level, 48 h; actives raise or lower the signal
In short: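 qRT-PCR read-out (Fluidigm/TaqMan) of CFLAR mRNA, normalized to three housekeeping genes, in differentiated human HepaRG cells after 48 h chemical exposure; 8-point half-log series from 100 uM in 0.5% DMSO; bidirectional curve fitting versus DMSO.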

[6] = CEETOX_H295R_TESTO: CeeTox H295R High-throughput Steroidogenesis Assay for Testosterone (TESTO) (AID 2283457); conditions: actives raise or lower the signal
In short: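 Testosterone secreted into the medium over 48 h by H295R cells (maximum passage 10) was quantified by LC-MS/MS after MTBE extraction. Fitted in both directions against DMSO, with concentrations diluted until MTT viability was ≥70%.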

[7] = read-out: growth arrest and DNA damage 45 (GADD45A), GADD45A (gene 1647); assay: LTEA_HepaRG_GADD45A: Life Technologies and Expression Analysis (LTEA) Assay for growth arrest and DNA damage 45 (GADD45A) using HepaRG (AID 2283458); conditions: mRNA level, 48 h; actives raise or lower the signal
In short: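 GADD45A expression was measured by TaqMan qRT-PCR against three housekeeping genes (ACTB, GAPDH, POLR2A) after 48 h treatment of HepaRG cells. Eight-point half-log series up to 100 uM in 0.5% DMSO, run in duplicate.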

[8] = read-out: Forkhead box O3 (FOXO3), FOXO3 (gene 2309); assay: LTEA_HepaRG_FOXO3: Life Technologies and Expression Analysis (LTEA) Assay for Forkhead box O3 (FOXO3) using HepaRG (AID 2283459); conditions: mRNA level, 48 h; actives raise or lower the signal
In short: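 qRT-PCR readout of FOXO3 transcript, normalized to three housekeeping genes (ACTB, GAPDH, POLR2A); gain or loss fitted against 0.5% DMSO vehicle. HepaRG cells, 48 h chemical exposure, 8-point half-log series, top 100 uM.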

[9] = read-out: ABC Transporter (ABCB1), ABCB1 (gene 5243); assay: LTEA_HepaRG_ABCB1: Life Technologies and Expression Analysis (LTEA) Assay for ABC Transporter (ABCB1) using HepaRG (AID 2283460); conditions: mRNA level, 48 h; actives raise or lower the signal
In short: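 HepaRG, 48 h exposure, 8-pt half-log series from 100 uM, 0.5% DMSO vehicle, duplicates. Readout: ABCB1 transcript by Fluidigm TaqMan qRT-PCR, housekeeping-normalized; bidirectional curve fit vs DMSO baseline.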

[10] = read-out: ABC Transporter (ABCC3), ABCC3 (gene 8714); assay: LTEA_HepaRG_ABCC3: Life Technologies and Expression Analysis (LTEA) Assay for ABC Transporter (ABCC3) using HepaRG (AID 2283462); conditions: mRNA level, 48 h; actives raise or lower the signal
In short: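 Transcript level by TaqMan qRT-PCR, normalised to three housekeeping genes, fitted in both directions relative to vehicle. Chemicals tested in duplicate at eight half-log concentrations up to 100 uM for 48 h on HepaRG cells (0.5% DMSO).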

[11] = read-out: ABC Transporter (ABCB11), ABCB11 (gene 8647); assay: LTEA_HepaRG_ABCB11: Life Technologies and Expression Analysis (LTEA) Assay for ABC Transporter (ABCB11) using HepaRG (AID 2283463); conditions: mRNA level, 48 h; actives raise or lower the signal
In short: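 HepaRG, 48 h exposure, 8-pt half-log CRC top 100 uM, 0.5% DMSO vehicle, duplicates. Readout: TaqMan qRT-PCR of ABCB11 mRNA, housekeeping-normalized (ACTB/GAPDH/POLR2A). Bidirectional fit vs DMSO baseline.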

[12] = read-out: ABC Transporter (ABCC2), ABCC2 (gene 1244); assay: LTEA_HepaRG_ABCC2: Life Technologies and Expression Analysis (LTEA) Assay for ABC Transporter (ABCC2) using HepaRG (AID 2283464); conditions: mRNA level, 48 h; actives raise or lower the signal
In short: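 Endpoint is ABCC2 transcript level from qRT-PCR, normalized to three housekeeping genes and fitted bidirectionally relative to DMSO. Human HepaRG cells received test chemical for 48 h at up to 100 uM (8 points, half-log steps, 0.5% DMSO), duplicate wells.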

[13] = read-out: Broad substrate specificity ATP-binding cassette transporter ABCG2 (Homo sapiens) (UniProt Q9UNQ0); assay: LTEA_HepaRG_ABCG2: Life Technologies and Expression Analysis (LTEA) Assay for ABC Transporter (ABCG2) using HepaRG (AID 2283465); conditions: mRNA level, 48 h; actives raise or lower the signal
In short: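 HepaRG, 48 h exposure, 8-pt half-log series from 100 uM, 0.5% DMSO vehicle, duplicates. Readout: ABCG2 transcript by qRT-PCR (Fluidigm array), housekeeping-normalized; bidirectional curve fit relative to DMSO baseline.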

[14] = read-out: Peroxisomal acyl-coenzyme A oxidase 1 (ACOX1) gene, ACOX1 (gene 51); assay: LTEA_HepaRG_ACOX1: Life Technologies and Expression Analysis (LTEA) Assay for Peroxisomal acyl-coenzyme A oxidase 1 (ACOX1) gene using HepaRG (AID 2283467); conditions: mRNA level, 48 h; actives raise or lower the signal
In short: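 HepaRG, 48 h chemical exposure, 8-pt half-log series from 100 uM top, 0.5% DMSO vehicle, duplicates. Readout: ACOX1 mRNA by Fluidigm qRT-PCR, housekeeping-normalized; bidirectional fit vs DMSO baseline.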

[15] = read-out: Alkaline Phosphatase, Placental (ALPP) gene, ALPP (gene 250); assay: LTEA_HepaRG_ALPP: Life Technologies and Expression Analysis (LTEA) Assay for Alkaline Phosphatase, Placental (ALPP) gene using HepaRG (AID 2283468); conditions: mRNA level, 48 h; actives raise or lower the signal;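 on AC50: differentiated human HepaRG liver cells in serum-free induction medium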
In short: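 ALPP transcript level, measured by qRT-PCR and normalized to three housekeeping genes (ACTB, GAPDH, POLR2A), after 48 h dosing of differentiated HepaRG in serum-free induction medium. Top concentration 100 uM with half-log dilutions (8 points, 0.5% DMSO, duplicates); bidirectional fitting relative to DMSO.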

[16] = read-out: Bcl-2 (BAD) gene, BAD (gene 572); assay: LTEA_HepaRG_BAD: Life Technologies and Expression Analysis (LTEA) Assay for Bcl-2 (BAD) gene using HepaRG (AID 2283469); conditions: mRNA level, 48 h; actives raise or lower the signal
In short: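 HepaRG, 48 h exposure, 8-pt half-log curve from 100 uM in 0.5% DMSO, duplicates. Readout: TaqMan qRT-PCR for BAD mRNA, housekeeping-normalised (ACTB/GAPDH/POLR2A); gain or loss fitted against DMSO baseline.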

[17] = read-out: Bcl-2 (BAX) gene, BAX (gene 581); assay: LTEA_HepaRG_BAX: Life Technologies and Expression Analysis (LTEA) Assay for Bcl-2 (BAX) gene using HepaRG (AID 2283470); conditions: mRNA level, 48 h; actives raise or lower the signal
In short: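 Gene expression measured by Fluidigm qRT-PCR with three housekeeping genes for normalisation. HepaRG cells, plated 48 h beforehand, treated 48 h at up to 100 uM (8-point, half-log) in 0.5% DMSO. Bidirectional fitting versus DMSO.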

[18] = read-out: Forkhead box O1 (FOXO1), FOXO1 (gene 2308); assay: LTEA_HepaRG_FOXO1: Life Technologies and Expression Analysis (LTEA) Assay for Forkhead box O1 (FOXO1) using HepaRG (AID 2283456); conditions: mRNA level, 48 h; actives raise or lower the signal
In short: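 HepaRG, 48 h exposure, 8-pt half-log series from 100 uM in 0.5% DMSO, duplicates; Fluidigm qRT-PCR mRNA, housekeeping-normalised; bidirectional fit vs DMSO baseline.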

Measured: AC50

Broad substrate specificity ATP-binding cassette transporter ABCG2 (Homo sapiens), sequence (Q9UNQ0 whole entry, looked up): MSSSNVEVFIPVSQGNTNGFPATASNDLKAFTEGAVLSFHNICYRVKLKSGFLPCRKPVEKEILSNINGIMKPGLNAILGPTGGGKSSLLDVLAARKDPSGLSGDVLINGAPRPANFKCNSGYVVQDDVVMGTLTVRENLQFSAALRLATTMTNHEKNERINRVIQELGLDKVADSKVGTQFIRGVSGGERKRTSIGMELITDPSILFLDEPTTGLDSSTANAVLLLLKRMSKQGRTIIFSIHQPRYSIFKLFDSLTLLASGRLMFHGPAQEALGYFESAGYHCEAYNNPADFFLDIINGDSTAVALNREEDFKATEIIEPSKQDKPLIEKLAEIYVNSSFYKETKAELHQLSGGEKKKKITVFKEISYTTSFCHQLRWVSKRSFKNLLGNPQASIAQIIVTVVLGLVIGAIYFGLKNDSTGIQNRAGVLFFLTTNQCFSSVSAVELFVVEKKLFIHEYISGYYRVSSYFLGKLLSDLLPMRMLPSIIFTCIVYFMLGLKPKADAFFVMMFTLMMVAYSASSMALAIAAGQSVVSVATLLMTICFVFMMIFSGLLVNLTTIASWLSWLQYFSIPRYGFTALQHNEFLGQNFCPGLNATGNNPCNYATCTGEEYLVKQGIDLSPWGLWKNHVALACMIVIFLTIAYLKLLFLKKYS

CC1=C(C(=O)Nc2ccccc2)SCCO1
inactive: [6] | [7] | [9] | [10] | [12] | [13] | [14] | [15] | [16] | [17]
active: [1] 50 µM | [2] 12.8 µM | [3] 50 µM | [4] 89.9 µM | [5] 50 µM | [8] 50 µM | [11] 50 µM

CCc1nn(C)c(C(=O)NCc2ccc(C(C)(C)C)cc2)c1Cl
active: [1] 0.382 µM | [2] 6.22 µM | [3] 14.2 µM | [5] 30.6 µM | [18] 0.484 µM | [7] 12 µM | [10] 296 nM | [11] 0.877 µM | [12] 14.3 µM | [13] 0.361 µM | [14] 0.369 µM | [15] 0.688 µM | [17] 18 µM
inactive: [4] | [8] | [9] | [16]

CCCN(CCC)c1c([N+](=O)[O-])cc(S(N)(=O)=O)cc1[N+](=O)[O-]
active: [1] 91.3 µM and 79.8 µM | [2] 93.6 µM and 50 µM and 77.6 µM | [3] 95.4 µM and 77.8 µM and 76.4 µM | [4] 11.5 µM and 50 µM and 35.1 µM | [5] 75.8 µM and 76.8 µM | [7] 85.9 µM | [8] 93.9 µM and 76.9 µM | [9] 89.8 µM and 84.8 µM and 82.3 µM | [10] 93.6 µM and 74.3 µM and 90.4 µM | [11] 82 µM | [12] 92.1 µM and 82.3 µM and 84.7 µM | [13] 15.8 µM | [14] 77.5 µM | [16] 74.1 µM
inactive: [1] | [5] | [7] | [8] | [11] | [13] | [14] | [15] | [16] | [17]
